Unmarked numbers belong to inactive results. The source made the active and inactive calls. Cut-off read from the data, not from the text of the source, unless noted: active = inhibition above about 25%; inactive = the rest.

Assay [1] has as its target Nuclear receptor coactivator 1 (Homo sapiens) (UniProt Q15788). The assay can be described thus: NCOA1 GAL4-fusion reporter inhibition – cell-based, luminescence, quadruplicate, confirmation (AID 588820;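 active = mean inhibition above 46.68%, the untreated control wells mean plus 3 SD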;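 note: 0% = DMSO wells and 100% = gossypol 36 µM treated wells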). The note with it: HEK293 GAL4-SRC1 luciferase reporter, at 3.6 µM, stronger effect = higher value.
Assay [2] in a line: repression of VP16-driven luciferase reporter – cell-based, luminescence, high throughput, counter-screen for SRC1 inhibitor project (AID 588824). The note with it: cell-based VP16 transactivation luciferase luminescence; at 3.6 µM; stronger effect = higher value.

Nuclear receptor coactivator 1 (Homo sapiens), sequence (Q15788 whole entry, looked up, the tested form may be a part): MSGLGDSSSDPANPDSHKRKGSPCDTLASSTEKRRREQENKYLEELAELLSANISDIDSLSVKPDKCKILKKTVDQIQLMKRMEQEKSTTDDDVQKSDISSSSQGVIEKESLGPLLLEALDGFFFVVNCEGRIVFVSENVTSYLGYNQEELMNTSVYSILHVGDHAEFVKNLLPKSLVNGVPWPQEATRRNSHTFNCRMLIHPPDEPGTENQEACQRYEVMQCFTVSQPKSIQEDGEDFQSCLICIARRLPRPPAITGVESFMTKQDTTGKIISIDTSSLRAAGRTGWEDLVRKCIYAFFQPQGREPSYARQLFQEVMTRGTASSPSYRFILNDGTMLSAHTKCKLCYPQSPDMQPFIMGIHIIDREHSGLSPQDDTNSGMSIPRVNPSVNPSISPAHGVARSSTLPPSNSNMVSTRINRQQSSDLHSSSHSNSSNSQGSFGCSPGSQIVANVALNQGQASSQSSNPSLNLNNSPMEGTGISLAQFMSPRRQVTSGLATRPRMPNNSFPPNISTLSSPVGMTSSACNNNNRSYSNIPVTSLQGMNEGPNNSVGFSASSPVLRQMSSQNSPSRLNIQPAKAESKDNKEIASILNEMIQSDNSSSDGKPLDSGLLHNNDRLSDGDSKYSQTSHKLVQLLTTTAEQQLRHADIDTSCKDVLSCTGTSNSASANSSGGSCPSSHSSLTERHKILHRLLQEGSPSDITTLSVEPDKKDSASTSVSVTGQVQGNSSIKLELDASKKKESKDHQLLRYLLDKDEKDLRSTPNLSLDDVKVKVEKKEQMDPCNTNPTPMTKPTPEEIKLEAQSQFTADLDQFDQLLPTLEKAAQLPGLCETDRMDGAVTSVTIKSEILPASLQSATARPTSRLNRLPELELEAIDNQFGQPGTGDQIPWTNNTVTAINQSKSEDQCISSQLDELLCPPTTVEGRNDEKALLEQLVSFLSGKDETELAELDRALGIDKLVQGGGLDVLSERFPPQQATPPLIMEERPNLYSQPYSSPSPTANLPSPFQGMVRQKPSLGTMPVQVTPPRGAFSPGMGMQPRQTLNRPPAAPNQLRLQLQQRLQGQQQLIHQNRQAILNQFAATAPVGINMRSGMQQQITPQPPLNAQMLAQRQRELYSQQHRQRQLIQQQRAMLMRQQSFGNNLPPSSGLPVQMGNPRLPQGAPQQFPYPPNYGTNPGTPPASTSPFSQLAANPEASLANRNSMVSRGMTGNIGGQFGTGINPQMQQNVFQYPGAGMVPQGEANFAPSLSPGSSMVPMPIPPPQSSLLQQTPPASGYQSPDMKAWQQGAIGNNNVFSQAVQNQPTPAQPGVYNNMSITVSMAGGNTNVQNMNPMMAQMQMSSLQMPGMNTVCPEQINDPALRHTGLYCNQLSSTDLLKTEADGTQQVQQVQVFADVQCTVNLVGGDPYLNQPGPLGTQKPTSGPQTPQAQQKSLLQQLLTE

Consider `C=CCn1c(Oc2ccccc2F)nc2c1c(=O)n(C)c(=O)n2C`, for which the inhibition is 46.6% in assay [1] and 23.6% in assay [2].

Consider `CCCn1c(=O)c(C(=O)NC(C)c2ccccc2)c(O)c2ccccc21` (configuration not stated), for which the inhibition in assay [1] was -10.4%; in assay [2] it was -9.6%.

For `O=C(CCCn1c(=S)[nH]c2ccsc2c1=O)Nc1ccc2c(c1)OCCO2`, the results for the inhibition in assay [1] and in assay [2] were -1.89% and -10.8%, respectively.

On to `CCNc1nc(NCC)n2c(SCC(=O)Nc3ccccc3C(F)(F)F)nnc2n1`, for which the inhibition is -4.19% in assay [1] and -1.57% in assay [2].

Regarding `Cc1ccc(Oc2ccccc2NC(=O)CSCC(=O)Nc2cc(C)on2)cc1`, the results for the inhibition in assay [1] and in assay [2] were 1.59% and 16.1%, respectively.

In the case of `CCCCC(=O)NC(c1cccc([N+](=O)[O-])c1)c1ccc2cccnc2c1O` (configuration not stated), the values for the inhibition in assay [1] and in assay [2] were 13.2% and 24%, respectively.

In the case of `CCN(Cc1ccncc1)C(=O)CC1C(=O)NCCN1Cc1ccc(F)c(F)c1` (configuration not stated), the inhibition was 30.1% in assay [1] and 17% in assay [2].

For `CCOC(=O)N1CCC(N(CCN(C)C)C(=S)Nc2ccccc2OCC)CC1`, the inhibition in assay [1] is -21.5%; in assay [2], 4.03%.

Take `COc1ccc(CCNC(=O)C(=O)NCC2CCCN2S(=O)(=O)c2ccccc2)cc1OC` (configuration not stated): the inhibition in assay [1] was -20.3%; in assay [2] it was -7.77%.

Regarding `COc1cc(-c2cnc3c(NC(C)=O)cc(-c4ccc(N5CCN(C)CC5)cc4)cn23)cc(OC)c1OC`, the inhibition in assay [1] is -17.8%; in assay [2], -18.2%.

For `CC1CC(C)CN(c2ncc3c(n2)CC(c2ccc(Cl)cc2)CC3=O)C1` (configuration not stated), the inhibition in assay [1] was -7.75%; in assay [2], 3.59%.

With `CN1CCN(c2ccccc2/C=C2/C(=O)Nc3ccccc32)CC1`, the results for the inhibition in assay [1] and in assay [2] were -7.17% and 10.8%, respectively.

With `O=C(Nc1ccc(Cl)c([N+](=O)[O-])c1)C(Sc1ccccc1)c1ccccc1` (configuration not stated), the results for the inhibition in assay [1] and in assay [2] were -8.15% and 5.98%, respectively.

Turning to `Cn1c(=O)c2[nH]c(Nc3ccccc3)nc2n(C)c1=O`, the inhibition is -22.1% in assay [1] and 0.08% in assay [2].

For `COc1ccc(S(=O)(=O)Nc2ccccc2C(=O)N2CCCC2)cc1OC`, the inhibition was -5.26% in assay [1] and -1.42% in assay [2].

Take `CCc1ccc(CNC(=O)C2CCCN(S(=O)(=O)N(CC)c3ccccc3)C2)cc1` (configuration not stated): the inhibition in assay [1] was -39.2%; in assay [2], -3.99%.

As to `Cc1ccnc(SC2CC(=O)N(c3ccc(C(C)C)cc3)C2=O)n1` (configuration not stated), the inhibition was 7.69% in assay [1] and -8.25% in assay [2].

As for `COc1ccc(CN(CC(=O)NCc2ccccc2)C(=O)CCC(=O)Nc2cc(C)ccn2)cc1`, the inhibition is -7.07% in assay [1] and 0.36% in assay [2].

In the case of `Cc1c(O)ccc(/C(Cc2ccc3ccccc3n2)=N\N)c1O`, the inhibition is -105% in assay [1] and -61.3% in assay [2].

Turning to `COc1ccccc1OCCn1c(C)c(C=O)c2ccccc21`, the inhibition in assay [1] is 10.8%; in assay [2], 8.95%.

As to `Cc1cn(Cc2ccccc2Cn2cc(C)c(=O)[nH]c2=O)c(=O)[nH]c1=O`, the figures for the inhibition in assay [1] and in assay [2] were -23.2% and -5.61%, respectively.

For `CS(=O)(=O)Nc1cccc(NC(=O)C2Cc3c(-c4ccco4)ccnc3O2)c1` (configuration not stated), the inhibition in assay [1] is 22.6%; in assay [2], 14.9%.

For `C=CCSc1nnc(-c2cc(C(C)(C)C)nn2Cc2ccc(F)cc2)n1C`, the inhibition in assay [1] is 1.92%; in assay [2], 4.7%.

Take `COc1cccc(CNc2nc3cc(-c4ccsc4)sc3c(=O)n2C)c1OC`: the inhibition in assay [1] is -0.05%; in assay [2], 25.6% (active).

Turning to `O=C(COc1ccc(S(=O)(=O)Nc2ccccc2)cc1)NCc1ccncc1`, the inhibition was -7.07% in assay [1] and 2.08% in assay [2].

Turning to `CCOc1cccc(/C=N/NC(=O)c2cccnc2)c1O`, the results for the inhibition in assay [1] and in assay [2] were 17.4% and 9.63%, respectively.

With `C=C1C(=O)O[C@@H]2[C@H]1CC[C@H](C)[C@]1(O)CCC(=O)[C@@]21C`, the figures for the inhibition in assay [1] and in assay [2] were -18% and 11.1%, respectively.

`Cn1c(=O)c([N+](=O)[O-])c(NCCc2ccccc2)c2ccccc21`: the inhibition in assay [1] is 4.22%; in assay [2] it was 4.74%.

As for `COc1ccc(C(C(=O)NCC2CCCO2)N(Cc2cccs2)C(=O)c2snc(C(N)=O)c2N)cc1` (configuration not stated), the inhibition was -52.6% in assay [1] and -8.57% in assay [2].

On to `CCN(c1ccccc1)S(=O)(=O)c1cc(C(=O)Nc2ccc(Br)cc2)ccc1F`, for which the inhibition in assay [1] is 16.9%; in assay [2] it was 23.2%.

Regarding `COc1ccc(OC)c(S(=O)(=O)N2CCN(c3ccccc3)CC2)c1`, the results for the inhibition in assay [1] and in assay [2] were -2.63% and -1.07%, respectively.

For `Cc1ccc2nc(C)c3c(c2c1)N(c1ccc(F)cc1)CC3`, the inhibition was 16.4% in assay [1] and 30.5% (active) in assay [2].

Regarding `Cc1cc(C)c2nc(NNC(=O)c3ccc(S(=O)(=O)N4CCc5ccccc5C4)cc3)sc2c1`, the inhibition is 32.2% in assay [1] and 30% (active) in assay [2].

Consider `Cc1cc2[nH]c(=O)c(=O)[nH]c2cc1S(=O)(=O)NC1CCC(C)CC1` (configuration not stated), for which the results for the inhibition in assay [1] and in assay [2] were -3.97% and -2.19%, respectively.

On to `O=C1NC[C@H](c2ccccc2)OC(=O)[C@@H](Cc2ccc(F)cc2)C/C=C\C[C@H]1CC(=O)N(CCO)Cc1ccccc1`, for which the inhibition is -35% in assay [1] and -0.29% in assay [2].

On to `Cn1ccnc1SCC(=O)NC1(C#N)CCCCC1`, for which the inhibition in assay [1] was -19.4%; in assay [2], -3.8%.

Take `COc1ccccc1N1CCN(C(=O)C2CCN(S(=O)(=O)c3ccc4c(c3)CC(C)N4C(=O)C3CC3)CC2)CC1` (configuration not stated): the figures for the inhibition in assay [1] and in assay [2] were -15.8% and 5.48%, respectively.

With `COc1ccc(C(=O)c2c(C)c3ccccc3n2CC(O)CNC(C)C)cc1` (configuration not stated), the inhibition in assay [1] was -15.4%; in assay [2], -0.38%.

On to `O=C1CCC/C1=c1\s/c(=C/c2cccnc2)c(=O)n1-c1ccccc1`, for which the values for the inhibition in assay [1] and in assay [2] were 25.6% and 17.8%, respectively.

Turning to `O=S(=O)(NCc1ccncc1)c1ccc(Br)s1`, the inhibition was -15.5% in assay [1] and 28.8% (active) in assay [2].

As to `COc1cccc(NC2=NC3(CCCCC3)N=C(N)N2)c1`, the inhibition in assay [1] was -9.2%; in assay [2] it was 9.05%.

For the compound `Cc1ccc(C(=O)Nc2c3c(nn2C(C)(C)C)CS(=O)(=O)C3)cc1[N+](=O)[O-]`, the values for the inhibition in assay [1] and in assay [2] were -11% and -9.8%, respectively.

For `CC(C)Cn1c(N)c(C(=O)COC(=O)c2cc3ccccc3cc2O)c(=O)n(C)c1=O`, the inhibition was 14.6% in assay [1] and 8.44% in assay [2].

Take `COc1ccc2nc(N3CCN(C(=O)c4ccc5ncsc5c4)CC3)sc2c1`: the inhibition is -5.74% in assay [1] and -0.4% in assay [2].

Take `Cc1ccccc1-c1ccc(CN2C(C)C(=O)N(Cc3cn(Cc4ccco4)nn3)CCS2(=O)=O)cc1` (configuration not stated): the inhibition in assay [1] is 7.13%; in assay [2] it was 6.95%.

Consider `NC(N)=N/N=C/c1ccc(Cl)c([N+](=O)[O-])c1`, for which the inhibition in assay [1] is -20.2%; in assay [2], -0.27%.
